Compound activity (PubChem BioAssay)
Rows were chosen to be rich in hits. Some 2.5% of all compounds tested hit in one or more screens of this group.
LASV entry inh – blocks Lassa virus binding to or entry into cells; Lassa virus pseudotype entry inhibition, cell reporter; Potency, µM (top dose mostly 37.9 µM), hits mostly inhibitors; actives 1.2% (n = 300,000); calls by dose curve; tested in HEK293 cells; further: nearly all actives have a fitted effect of over 50% in size
Vaccinia mCherry – vaccinia inhibition (mCherry reporter); Vaccinia virus mCherry reporter infection, fluorescence; Potency, µM (doses to about 36.5 µM), most hits filed as inhibitors; AID 720579; actives 0.63% (n = 310,000); calls by dose curve; tested in A549 cells; further: nearly all actives have a fitted effect of over 35% in size
MARV entry inh – Marburg virus entry inhibition. Marburg virus pseudotyped entry inhibition, cell reporter. Potency, µM (highest dose often 37.8 µM), actives largely listed as inhibitors. actives 1.8% (n = 300,000); calls by dose curve; tested in HEK293 cells
VACV Venus inh – vaccinia inhibition (Venus reporter) | actives 0.46% (n = 330,000) | Potency, µM (titrated, usually from 36.5 µM), usual class: inhibitors | AID 720580 | Vaccinia virus Venus reporter expression, fluorescence; calls by dose curve; tested in A549 cells; further: nearly all actives have a fitted effect of over 30% in size
A number is an active result; - = inactive; ? = inconclusive; . = not tested or not shown; [ ] = remark or other dose.

SMILES	LASV entry inh	Vaccinia mCherry	MARV entry inh	VACV Venus inh
O=C(C1CCN(Cc2ccc(F)cc2)CC1)N1CCN(C/C=C/c2ccccc2)CC1	?	-	?	-
CCOc1ccc(/C=C/c2cc[n+](C)c3ccccc23)cc1OCC	.	-	.	-
Cc1ccc(S(=O)(=O)N(C)c2ccc(C(=O)N3CCc4ccccc4C3)cc2)cc1	11µM	-	?	-
C=CCN1CC[C@@H](O)C(=C)S1(=O)=O	.	-	.	-
CC1(C)CC(=O)C2=C(C1)O[C@@]1(CCCCN3C(=O)c4ccccc4C3=O)Cc3ccccc3[C@H]2O1	.	.	-	.
COc1cc(=O)n2c(c1C(=O)N(C)Cc1nonc1C)CCN(C(=O)c1cccc(C)c1C)CC2	.	-	.	-
COc1ccc2c(c1)CCc1cnc(-n3ncc(C(=O)NCCCc4ccncc4)c3C)nc1-2	.	?	.	-
CCCCn1c(SCC(=O)c2ccc(O)c(O)c2)nc2ccsc2c1=O	-	22µM	-	?
COC(=O)[C@@H]1CCCN1S(=O)(=O)Cc1ccccc1	.	-	.	-
c1csc(-c2csc3nc(CN4CCOCC4)nc(NCc4ccc5c(c4)OCO5)c23)c1	-	.	18µM	.
CN(C)CC(C)(O)c1ccc2c(c1)CN(Cc1cccn1-c1cccnc1)CCO2 (stereo not given)	.	-	.	-
Cn1ncc(N=Cc2c(O)ccc3ccccc23)c1C(=O)Nc1cccc(Cl)c1	?	?	18µM	-
Cc1cccc(CN2C[C@H](Sc3ccccn3)C[C@H]2C(=O)Nc2ccc3sc(C)nc3c2)c1	.	-	.	-
CCOC(=O)NN=C1C[C@@H](O)[C@@H](O)[C@@H]2[C@H]3C(=O)N(Cc4ccc5c(c4)OCO5)C(=O)[C@@H]3CC[C@@H]12	.	.	-	.
COc1ccc(C(NC(=O)c2c(F)c(F)c(F)c(F)c2F)c2ccccc2)cc1 (stereo not given)	22.4µM	?	?	?
CC(C)CC(=O)N1C/C=C\C[C@@H](c2ccc(Cl)cc2)N(Cc2ccc(Cl)cc2)C(=O)[C@@H]1Cc1ccccc1	.	-	.	-
CC(c1ccon1)N(C)C(=O)c1cnn(-c2ncc3c(n2)-c2ccccc2CC3)c1C1CC1 (stereo not given)	.	-	.	-
CC(C)CON=C1C[C@@H](O)[C@@H](O)[C@@H]2[C@H]3C(=O)N(Cc4ccccc4)C(=O)[C@@H]3CC[C@@H]12	.	.	-	.
Cc1cc(N2CCCC2)nc2ccc(NC(=S)NCCCN3CCC(C)CC3)cc12	?	14µM	?	?
O=C(c1ccc(O)cc1)c1ccc(C(=O)c2ccc(O)cc2)cc1	?	?	?	-
CN(C)CCCNC(=O)C[C@H]1C[C@H](C(=O)N2CCOCC2)[C@@]2(CCC3CCCC3)c3[nH]c4cc(-c5ccco5)ccc4c3CCN2C1=O	.	?	.	13µM
COc1cc2c(cc1OC)CN(S(=O)(=O)/C=C/c1ccccc1)CC2	1.3µM	-	?	-
CCN(CC)c1ccc(/C=N/Nc2nc3ccccc3[nH]2)c(O)c1	6.31µM	.	3.98µM	?
Cc1cnc(-n2ncc(C(=O)N(C)C3CCOC3)c2C)nc1-c1ccc(F)cc1 (stereo not given)	.	-	.	-
COc1cc(/C=N/Nc2nc(Nc3ccccc3)nc(N3CCOCC3)n2)ccc1OC(=O)c1ccco1	?	.	2.1µM	.
SMILES	LASV entry inh	Vaccinia mCherry	MARV entry inh	VACV Venus inh
C[C@](N)(Cc1ccc(O)cc1)C(=O)O	-	.	?	.
O=C(NCCN1CCOCC1)c1ccncc1	?	.	-	.
O=S(=O)(c1ccc2c(c1)CCCC2)N1CCN(c2nc(-c3ccccc3)nc3ccccc23)CC1	.	-	.	-
CCc1cc(C(=O)OC)c(NC(=O)CN2CCN(C(=O)c3ccco3)CC2)s1	?	-	-	-
Cc1ccc(S(=O)(=O)N2CCN(c3nc(C(N)=O)nc4ccccc34)CC2)cc1	.	-	.	-
CCOc1cccc(/C=N/NC(=S)Nc2cc(S(=O)(=O)N3CCOCC3)ccc2N2CCOCC2)c1O	?	7.08µM	?	?
CCOC(=O)c1nnn(-c2nn3nnnc3c3ccccc23)c1C	-	8.9µM	-	?
CC(=O)c1ccccc1NC(=O)c1ccc(N2CCCC2=O)cc1	11.2µM	-	-	-
CC1CC(=O)c2c(cc3c(-c4c(O)cc(O)c5c(O)c6c(cc45)OC(C)CC6=O)c(O)cc(O)c3c2O)O1 (stereo not given)	.	10µM	.	14µM
CCC1(C2CCN(C(=O)c3ccc(C)cc3C)CC2)NC(=O)N(CCc2scnc2C)C1=O (stereo not given)	.	-	.	-
CCCc1nc2oc3c(NCCCN(C)C)ncnc3c2c2c1CCCC2	?	-	?	-
CCn1c(C)nc2cc(C(=O)OC(C(F)(F)C(F)F)C(F)(F)C(F)F)ccc21	?	-	14µM	-
CCc1ccc(/C=C2\SC(=S)N(CCCC(=O)N3CCN(C)CC3)C2=O)cc1	.	?	.	28µM
S=C(Nc1ccc(Cl)c(Cl)c1)NC1CCN(Cc2ccccc2)CC1	?	.	?	14µM
CC(=O)c1cccc(Nc2cc(C)nc3ccc(C)cc23)c1	-	-	?	-
CCOc1ccc(Nc2cc(C)nc(N3CCOCC3)n2)cc1	-	.	-	-
COc1ccc(OC)c(/C=C/c2sc3ccccc3[n+]2C)c1	.	-	.	-
CCCc1cc2c(=O)c(-c3ccc4c(c3)OCCO4)coc2cc1OS(C)(=O)=O	?	10µM	?	?
CC(Oc1ccc(Cl)cc1)C(=O)Nc1ccccc1N1CCOCC1 (stereo not given)	?	-	13µM	-
O=C1CC(c2ccc(O)cc2)Oc2cc(O)cc(O)c21 (stereo not given)	-	-	-	-
O=C1C(Cl)=C(N2CCCCC2)C(=O)C(Cl)=C1c1cnc(N2CCCCC2)s1	12µM	.	?	.
Cc1ccc(NC(NC(=O)c2cccnc2)C(Cl)(Cl)Cl)cc1 (stereo not given)	-	-	16µM	-
C[C@@H]1O[C@@H](O[C@@H]2C=C3CC[C@@H]4C(CC[C@]5(C)[C@@H](c6ccc(=O)oc6)CC[C@]45O)[C@@]3(C)CC2)[C@H](O)[C@H](O)[C@H]1O (stereo not given in full)	.	31.6µM	.	?
CSc1nccc(-c2cc(Cl)c3c(c2)CC(CNC(=O)c2nonc2C)O3)n1 (stereo not given)	.	-	.	-
CCN(CC)c1ccc(/C=C/C2=C3C=CC=CC3NC=C2)cc1 (stereo not given)	.	-	.	-
SMILES	LASV entry inh	Vaccinia mCherry	MARV entry inh	VACV Venus inh
COc1cc2c(NC3CCN(C)CC3)nc(N3CCCN(C)CC3)nc2cc1OCCCN1CCOCC1	.	?	.	8.91µM
CC(NC(=O)c1ccco1)c1nnc2n1CCN(Cc1ccc(Cl)cc1)CC2 (stereo not given)	.	-	.	-
CCN(CC)c1ccc(/C=N/N=C(c2ccccc2)c2ccccc2)c(O)c1	10.3µM	-	?	-
O=C(CCCOc1ccccc1)Nc1ccc(Cl)c(S(=O)(=O)N2CCOCC2)c1	17.8µM	-	?	-
O=C(/C=C/Nc1ccc(Br)cc1F)c1ccco1	2.24µM	-	1.41µM	-
Cc1cc(O)cc2c1C1CCC3(C)C(=O)CCC3C1C=C2 (stereo not given)	-	1.8µM	?	?
COc1cc(CNC2CCCC2)cc(Cl)c1OCc1ccccc1Cl	?	.	10µM	.
Cc1cc(C)nc(N/N=C/C=C/c2ccccc2)n1	-	-	-	-
COc1cc(/C=C(/C)[N+](=O)[O-])ccc1OCc1ccccc1Cl	?	?	6.5µM	11µM
Cc1cc(C)c2c(=N)c3ccccc3n(CCCCCCCCn3c4ccccc4c(=N)c4c(C)cc(C)nc43)c2n1	?	10µM	7.1µM	10µM
CCOC(=O)c1nnn(-c2nonc2-n2cccc2)c1C	-	.	-	-
Cc1ccc2nc(Cl)c3cc(C(=O)N(CCN(C)C)Cc4ccco4)sc3c2c1	-	?	?	?
O=C(CSc1nnc(Cc2cccs2)n1-c1ccccc1)NC1CCCCC1	14µM	-	-	-
C[N+]1(CC(=O)c2ccc(Oc3ccccc3)cc2)CCOCC1	.	-	.	-
Cc1ccc(C(=O)c2cc(C)sc2NC(=O)CN2CCN(C(=O)c3ccco3)CC2)cc1	?	11µM	?	?
CCc1c(C)[nH]n(-c2nc(-c3ccccc3)cs2)c1=O	-	-	-	-
